The values that follow come from publication PMC12136788.

Where a chain is given by its changes, count along the chain named. Over roughly 5,800 sequences, “enrichment r” has its median near 0.68; the highest 2% begin near 11. This is one part of a sample in which the highest values are shown more often than they occur.

T1: UNK ZnF1-6 (called full-length) (human, UniProt Q9C0B0 30-357)
T1 sequence: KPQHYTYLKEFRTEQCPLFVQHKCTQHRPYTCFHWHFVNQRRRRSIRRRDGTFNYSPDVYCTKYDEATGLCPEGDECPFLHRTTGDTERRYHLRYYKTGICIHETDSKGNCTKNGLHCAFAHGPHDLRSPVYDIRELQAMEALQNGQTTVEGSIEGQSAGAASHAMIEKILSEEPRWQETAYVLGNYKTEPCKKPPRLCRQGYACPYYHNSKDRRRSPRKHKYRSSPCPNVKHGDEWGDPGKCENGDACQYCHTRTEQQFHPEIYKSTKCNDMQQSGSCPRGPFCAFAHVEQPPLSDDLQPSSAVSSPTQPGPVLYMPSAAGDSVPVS

B1: chr1:93180074:93180188:-|CDS|ENSG00000117500|unk|total|mutant (ssRNA)
RNA: GGGAGUUCUACAGUCCGACGAUCCUGGCCGCUCUGCCUCCGGUGCUGCUGCCUGGGGCGGCCGGCUUCACACCUUCCCUCGACCGCGACUUCACCUUUACCCUUCCCGCCGGCCAGAAGGAGUGCUUCUACCAGCCCAUGCCCCAACAGAGGAUUGAGCAUCA
B2: chr11:11963431:11963477:-|3pUTR|ENSG00000050165|msi1_unk|FALSE|overlapping (ssRNA)
RNA: GGGAGUUCUACAGUCCGACGAUCUUGACACUGUCCCUCUUUGGCAGUUGCAUUAGUAACUUUGAAAGGUAUAUGACUGAGCGUAGCAUACAGGUUAACCUGCAGAAACAGUACUUAGGUAAUUGUAGGGCGAGGAUUAUAAAUCAACAGAGGAUUGAGCAUCA
B3: chr1:965281:965395:+|3pUTR|ENSG00000187961|unk|total|mutant (ssRNA)
RNA: GGGAGUUCUACAGUCCGACGAUCCCAUCCGUUCACGUCUCUGCAUCCAUUCCUUCAUGUCUUUAUUCCGUUGUUUAUUUAUUCCGUUAUUUAUCUUAUUUAUUGAGGGGUGAGGAGUGCCACGGCUGCCCGUUUACACCUUUACAACAGAGGAUUGAGCAUCA
B4: chr11:130144177:130144243:+|3pUTR|ENSG00000084234|msi1_unk|total|mutant (ssRNA)
RNA: GGGAGUUCUACAGUCCGACGAUCAUGAGGGUGUCCGCUGCUGCUUUCCUUCGGAAUCCAGUGCUUCCACAGAGAUCCGCCUGCCGCUUAUAUUUGACAUUCUUCACUGUCUGUUGUUUACCUACCGCCGCUUUUUACCGUUCACAACAGAGGAUUGAGCAUCA
B5: ENSG00000124766:be:win_3001|3pUTR|ENSG00000124766|bound_else_gene|NA|bound_elsewhere_windowed (ssRNA)
RNA: GGGAGUUCUACAGUCCGACGAUCUUUUUUUGGUAGUUGUUGUUACCCACGCCAUUUUACGUCUCCUUCACUGAAGGGCUAGAGUUUUAACUUUUAAUUUUUUAUAUUUAAAUGUAGACUUUUGACACUUUUAAAAAACAAAAACAACAGAGGAUUGAGCAUCA
B6: chr1:965281:965395:+|3pUTR|ENSG00000187961|unk|FALSE|unique (ssRNA)
RNA: B3 RNA with C67U, C68A, C83U, C84A
B7: ENSG00000124766:be:win_2951|3pUTR|ENSG00000124766|bound_else_gene|NA|bound_elsewhere_windowed (ssRNA)
RNA: GGGAGUUCUACAGUCCGACGAUCCUUUAUUCCUUCCUUUUCCUUUUUUUCUUUUUUUUUUCUUUUUUUUUUUUUUUUUUUGGUAGUUGUUGUUACCCACGCCAUUUUACGUCUCCUUCACUGAAGGGCUAGAGUUUUAACUUUCAACAGAGGAUUGAGCAUCA
B8: chr8:47773456:47773635:-|3pUTR|ENSG00000253729|msi1_unk|FALSE|overlapping (ssRNA)
RNA: GGGAGUUCUACAGUCCGACGAUCGUUUUUUCCUUUCAUUUUAUUCUCUUCUAGUUUUGACAUUUUAUGAUAGAUUUGCUCUCUAGAAGGAAACGUCUUUAUUUAGGAGGGCAAAAAUUUUGGUCAUAGCAUUCACUUUUGCUACAACAGAGGAUUGAGCAUCA
B9: chr2:73730642:73730743:-|CDS|ENSG00000144034|unk|FALSE|unique (ssRNA)
RNA: GGGAGUUCUACAGUCCGACGAUCUUCAGACGUAGGAAACAAUGGUUAAUGAUCUUGUGUUUUUUUUUUCAUUUUUUUUCUCUUAGAUUUCAGAGGCUUUGAAAAAAUUUGGUAUCUCAGCAAAUGACACUUCAAUUCUAAUUGCAACAGAGGAUUGAGCAUCA
B10: chr1:17407970:17408071:-|3pUTR|ENSG00000179051|msi1|FALSE|unique (ssRNA)
RNA: GGGAGUUCUACAGUCCGACGAUCGGGUACCGUUCUGCUGACCCAGCUCCCUUUAGUCACGUUUGCUUGGCUCUGGUACCAAAUAGUUGGGAUUACCGAAGAGUCCCCUUCCUUGCGUGUCAGCACGGAUGCUGUGACUGCCACCAACAGAGGAUUGAGCAUCA
B11: chr10:95311796:95311897:-|3pUTR|ENSG00000095637|unk|FALSE|unique (ssRNA)
RNA: GGGAGUUCUACAGUCCGACGAUCCAGACAUAGAUUUUUCUGUUCAUUUAUUUUUCUUCAUUGCAGUGGAUUGAUUUGAUAAAUAGAUGUGUUGAAUUACUACAUUUGCUGUACAUAUUAUUUAAUAAACUUUAUUCAGAAUUGCAACAGAGGAUUGAGCAUCA
B12: chr10:110135209:110135310:+|3pUTR|ENSG00000148700|msi1|FALSE|bound_elsewhere (ssRNA)
RNA: GGGAGUUCUACAGUCCGACGAUCCUCUCUAUUGGAAGAUUUUUUUAAUGUUCUACAUCAUUUAUGUUGUAUUACAAUGUAUGUAGAAAUAGUAACCUGUGAACUAUGCUUUUCCAUAACUUUUUAAAAAUAUAUAUAUCUAAACAACAGAGGAUUGAGCAUCA
B13: chr21:34788506:34788607:-|3pUTR|ENSG00000159216|msi1|FALSE|unique (ssRNA)
RNA: GGGAGUUCUACAGUCCGACGAUCUUGUUAAUGCCUAUAACUUUUUUUCAAUUUUUUUGUGUGUGUUUCUAAGGACUUUUUCUUAGGUUUGCUAAAUACUGUAGGGAAAAAAAUGCUUCUUUCUACUUUGUUUAUUUUAGACUUCAACAGAGGAUUGAGCAUCA
B14: chr6:142752714:142752806:-|3pUTR|ENSG00000010818|msi1_unk|total|mutant (ssRNA)
RNA: GGGAGUUCUACAGUCCGACGAUCUUUUCUUUACUUUGCUUAUAUUCUUAUAAGCAUUUUUCCGCAGUAAUUUGUACAUAUUUCCGAAUUUGUGUAUCUGCUUUGUAAUAAAUGUAAUUUCUUUCCUUUUUUGGACACUUGGAUCAACAGAGGAUUGAGCAUCA
B15: chr10:62095068:62095169:+|3pUTR|ENSG00000150347|msi1|total|mutant (ssRNA)
RNA: GGGAGUUCUACAGUCCGACGAUCCCAUUUGCUUCAAUUAAUUAUUUACCUUCCUGUGGAAUAAUAUAUAUAUAUAUAUUUAACCGAACCACCGACCGACCCGCCGAAUUCCGAUUAUAAAUGUGUGAGUGCAGAUUAUCCUGCCAACAGAGGAUUGAGCAUCA
B16: chr9:72354534:72354635:-|3pUTR|ENSG00000107372|msi1|FALSE|unique (ssRNA)
RNA: GGGAGUUCUACAGUCCGACGAUCGUCCUAGUUUUUACUUUUAUUCUUAAAGCAUUCAGUUUUGCUUUCAAUUUUAUGUACCUUAGUUCUGAGUUAGACCUGCAGAUGUGUACAGAUAGUUCAUAUUUAUGUAUUGCACAUAAUCAACAGAGGAUUGAGCAUCA
B17: chr6:133987709:133987810:+|3pUTR|ENSG00000028839|unk|FALSE|unique (ssRNA)
RNA: GGGAGUUCUACAGUCCGACGAUCAAUAACAAAUAGGAAUUUUUUUUCUUGCAGAUUAGAAAUAAAAACGUGUAUAUAAACUCUAGGGAACCAGACUAGAAGUUUAUAGAUAAAGGAUAAUGUUUUAUGUUGCUAAUUUAAUAUCAACAGAGGAUUGAGCAUCA
B18: chr4:138167974:138168075:-|3pUTR|ENSG00000151012|msi1|FALSE|unique (ssRNA)
RNA: GGGAGUUCUACAGUCCGACGAUCCACAAAAUCUGCAUUGUCCAUGUGAGUAAAGUAAAAUAAUUCCUGUUAUUUUUUUCUGUUAGAAAUAAGUAUGGAGGAUAUGUUUUUAAAAAUUUAUGAGUUAAUUGAAAUAUCCAUAUACAACAGAGGAUUGAGCAUCA

For the assay, the target named is T1, UNK ZnF1-6 (called full-length). Nature of the assay: nsRBNS (natural sequence RNA bind-n-seq); RBNS binding buffer (assumed for nsRBNS): 25 mM Tris pH 7.5, 150 mM KCl, 3 mM MgCl2, 0.01% Triton X-100, 500 ug/ml BSA, 20 U/ml SUPERase-In, 4 C; UNK is unkempt and MSI1 is Musashi-1; names of the RNAs are library labels; protein concentration not given here; high values mean tight binding.
In turn, B1 displayed a binding signal of 0.868 enrichment R.
The result for B2 reads 0.884 enrichment R; that for B3, 5.63 enrichment R; that for B4, 0.644 enrichment R.
The result for B5 reads 4.11 enrichment R.
Under B6 stands 199 enrichment R.
Molecule B7 gave a binding signal of 35.6 enrichment R.
The result for B8 reads 5.42 enrichment R; that for B9, 1.44 enrichment R; that for B10, 2 enrichment R.
B11 yielded a binding signal of 2.42 enrichment R.
Turning to B12, the binding signal was 7.46 enrichment R.
Under B13 stands 2.15 enrichment R; under B14, 0.576 enrichment R.
As to B15, the binding signal was 2.12 enrichment R.
Under B16 stands 37.4 enrichment R; under B17, 2.44 enrichment R.
Under B18 stands 1.08 enrichment R.
